Screen size: about 5,500 compounds; about 2,000 (36%) were called active. Inconclusive results (about 18%) are left out. Rule as the data show it: active = normalized growth mostly below about 0.91 (no sharp cut-off); inconclusive = no clear call, values can overlap the other calls; inactive = mostly above about 0.92. Some of the results follow.
Experiment: chemical genetic growth profiling, strain panel (AID 1159580);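 also: tested at 20 µM; growth read once vehicle control cultures reached saturation at 30 °C; 1 = growth at the plate median or of vehicle wells; lower values mean less growth of the strain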
Details: growth OD

Measured: normalized growth

COc1c(C)c2c(c(C)c1Cl)Oc1c(Cl)c(OC)c(Cl)c(C)c1C(=O)O2
inactive: S. cerevisiae deletion strains, locus YAL013W, strain DEP1, active compounds read low 0.992 | S. cerevisiae deletion strains, locus YBR021W, strain FUR4, active compounds read low 1.05 | S. cerevisiae deletion strains, locus YBR229C, strain ROT2, active compounds read low 1.01 | S. cerevisiae deletion strains, locus YCL029C, strain bik1, active compounds read low 1.02 | S. cerevisiae deletion strains, locus YDL035C, strain GPR1, active compounds read low 1.01 | S. cerevisiae deletion strains, locus YDL074C, strain BRE1, active compounds read low 1 | S. cerevisiae deletion strains, locus YDL101C, strain DUN1, active compounds read low 1.01 | S. cerevisiae deletion strains, locus YDL134C, strain PPH21, active compounds read low 1.01 | S. cerevisiae deletion strains, locus YDL185W, strain tfp1, active compounds read low 1.02 | S. cerevisiae deletion strains, locus YDL192W, strain arf1, active compounds read low 1.02 | S. cerevisiae deletion strains, locus YDR101C, strain arx1, active compounds read low 1.01 | S. cerevisiae deletion strains, locus YDR150W, strain NUM1, active compounds read low 1.02 | S. cerevisiae deletion strains, locus YDR162C, strain NBP2, active compounds read low 0.987 | S. cerevisiae deletion strains, locus YDR318W, strain mcm21, active compounds read low 1.03 | S. cerevisiae deletion strains, locus YDR388W, active compounds read low 1.01 | S. cerevisiae deletion strains, locus YDR502C, strain sam2, active compounds read low 1.01 | S. cerevisiae deletion strains, locus YEL061C, strain CIN8, active compounds read low 1.01 | S. cerevisiae deletion strains, locus YER110C, active compounds read low 1.02 | S. cerevisiae deletion strains, locus YER155C, strain BEM2, active compounds read low 1.01 | S. cerevisiae deletion strains, locus YER167W, strain BCK2, active compounds read low 1.03 | S. cerevisiae deletion strains, locus YGL078C, strain dbp3, active compounds read low 1.01 | S. cerevisiae deletion strains, locus YGL086W, strain mad1, active compounds read low 1.02 | S. cerevisiae deletion strains, locus YGL248W, strain PDE1, active compounds read low 1.02 | S. cerevisiae deletion strains, locus YGR078C, strain PAC10, active compounds read low 1.01 | S. cerevisiae deletion strains, locus YGR135W, strain pre9, active compounds read low 1 | S. cerevisiae deletion strains, locus YGR229C, strain SMI1, active compounds read low 0.991 | S. cerevisiae deletion strains, locus YGR252W, strain gcn5, active compounds read low 1.05 | S. cerevisiae deletion strains, locus YHR030C, strain SLT2, active compounds read low 1.02 | S. cerevisiae deletion strains, locus YHR079C, strain IRE1 (second series), active compounds read low 1.03 | S. cerevisiae deletion strains, locus YHR094C, strain hxt1, active compounds read low 1.01 | S. cerevisiae deletion strains, locus YHR129C, strain ARP1, active compounds read low 1.02 | S. cerevisiae deletion strains, locus YHR200W, strain rpn10, active compounds read low 1.02 | S. cerevisiae deletion strains, locus YIL066C, strain RNR3, active compounds read low 1 | S. cerevisiae deletion strains, locus YIL073C, strain SPO22, active compounds read low 1.08 | S. cerevisiae deletion strains, locus YIL125W, strain kgd1, active compounds read low 1.02 | S. cerevisiae deletion strains, locus YIR030C, strain dcg1, active compounds read low 1.01 | S. cerevisiae deletion strains, locus YJL095W, strain BCK1, active compounds read low 1.02 | S. cerevisiae deletion strains, locus YJL134W, strain LCB3, active compounds read low 1.01 | S. cerevisiae deletion strains, locus YJL168C, strain set2, active compounds read low 1.01 | S. cerevisiae deletion strains, locus YJL187C, strain SWE1 (second series), active compounds read low 1.01 | S. cerevisiae deletion strains, locus YJR043C, strain POL32, active compounds read low 1.04 | S. cerevisiae deletion strains, locus YJR075W, strain HOC1, active compounds read low 1.01 | S. cerevisiae deletion strains, locus YKL009W, strain mrt4, active compounds read low 1.03 | S. cerevisiae deletion strains, locus YKL068W, active compounds read low 1.01 | S. cerevisiae deletion strains, locus YKL085W, strain MDH1 (second series), active compounds read low 1.02 | S. cerevisiae deletion strains, locus YKL085W, strain MDH1, active compounds read low 1.02 | S. cerevisiae deletion strains, locus YKL190W, strain CNB1, active compounds read low 1.01 | S. cerevisiae deletion strains, locus YKR001C, strain vps1, active compounds read low 1.03 | S. cerevisiae deletion strains, locus YLR039C, strain RIC1, active compounds read low 1.06 | S. cerevisiae deletion strains, locus YLR058C, strain SHM2, active compounds read low 1.02 | S. cerevisiae deletion strains, locus YLR102C, strain apc9, active compounds read low 1.01 | S. cerevisiae deletion strains, locus YLR262C, strain YPT6, active compounds read low 1.02 | S. cerevisiae deletion strains, locus YLR268W, strain sec22, active compounds read low 0.997 | S. cerevisiae deletion strains, locus YLR330W, strain CHS5, active compounds read low 1.02 | S. cerevisiae deletion strains, locus YLR342W, strain FKS1 (second series), active compounds read low 1.08 | S. cerevisiae deletion strains, locus YLR371W, strain rom2, active compounds read low 1.02 | S. cerevisiae deletion strains, locus YLR418C, strain cdc73, active compounds read low 0.989 | S. cerevisiae deletion strains, locus YML016C, strain PPZ1, active compounds read low 1.01 | S. cerevisiae deletion strains, locus YML032C, strain rad52, active compounds read low 1.03 | S. cerevisiae deletion strains, locus YML124C, strain tub3, active compounds read low 1.01 | S. cerevisiae deletion strains, locus YMR078C, strain ctf18, active compounds read low 1.02 | S. cerevisiae deletion strains, locus YMR223W, strain ubp8, active compounds read low 1.03 | S. cerevisiae deletion strains, locus YMR263W, strain SAP30, active compounds read low 1.01 | S. cerevisiae deletion strains, locus YMR307W, strain GAS1, active compounds read low 1.06 | S. cerevisiae deletion strains, locus YNL067W, strain RPL9B, active compounds read low 1.01 | S. cerevisiae deletion strains, locus YNL128W, strain TEP1, active compounds read low 0.967 | S. cerevisiae deletion strains, locus YNL153C, strain GIM3, active compounds read low 1 | S. cerevisiae deletion strains, locus YNL233W, strain BNI4, active compounds read low 1.02 | S. cerevisiae deletion strains, locus YNL250W, strain rad50, active compounds read low 1.01 | S. cerevisiae deletion strains, locus YNL271C, strain bni1, active compounds read low 1.01 | S. cerevisiae deletion strains, locus YNL298W, strain CLA4, active compounds read low 1.03 | S. cerevisiae deletion strains, locus YNL307C, strain MCK1, active compounds read low 1.03 | S. cerevisiae deletion strains, locus YNL322C, strain KRE1, active compounds read low 1 | S. cerevisiae deletion strains, locus YNR052C, strain pop2, active compounds read low 1.02 | S. cerevisiae deletion strains, locus YOL006C, strain TOP1, active compounds read low 1.1 | S. cerevisiae deletion strains, locus YOL012C, strain htz1 0.785 | S. cerevisiae deletion strains, locus YOL147C, strain pex11, active compounds read low 1.01 | S. cerevisiae deletion strains, locus YOR061W, strain CKA2, active compounds read low 1.01 | S. cerevisiae deletion strains, locus YOR069W, strain VPS5, active compounds read low 1.02 | S. cerevisiae deletion strains, locus YOR136W, strain idh2, active compounds read low 1.02 | S. cerevisiae deletion strains, locus YOR144C, strain elg1, active compounds read low 1.01 | S. cerevisiae deletion strains, locus YOR184W, strain ser1, active compounds read low 1.05 | S. cerevisiae deletion strains, locus YOR316C, strain cot1, active compounds read low 1.02 | S. cerevisiae deletion strains, locus YPL055C, strain LGE1, active compounds read low 0.99 | S. cerevisiae deletion strains, locus YPL241C, strain CIN2, active compounds read low 1 | S. cerevisiae deletion strains, locus YPR119W, strain clb2, active compounds read low 1 | S. cerevisiae deletion strains, locus YPR141C, strain kar3, active compounds read low 1.01 | S. cerevisiae deletion strains, locus YPR163C, strain tif3, active compounds read low 1.03 | S. cerevisiae deletion strains, locus YPR167C, strain met16, active compounds read low 1.01 | S. cerevisiae deletion strains, strain wtn01, active compounds read low 1.01 | S. cerevisiae strains, strain wild type, active compounds read low 1
